# High-throughput results deposited in PubChem by National Center for Advancing Translational Sciences (NCATS).
# RE007 growth inh: less growth of the S. pombe RE007 Vpr strain | S. pombe RE007 Vpr strain, BacTiter-Glo ATP luminescence, 24 h | Potency, µM (series often up to 92.2 µM), for inactives: at the top dose activity change, negative = less growth, hits mostly inhibitors | 0.21% of 360,000 active; active = well fitted falling curve with a large enough effect; inconclusive = small, poorly fitted or top-dose-only effect; inactive = no such curve, though single readings can be large or run the other way; also: potency is read from the fitted curve at half-maximal effect; nearly all actives have a fitted effect of over 50% in size
#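 Fission yeast strain RE007, carrying one chromosomally integrated HIV-1 vpr copy, was seeded at OD 0.01 in PMG+AL medium with 23 nL pinned compound. After 24 h at 30 °C and 99% humidity, viability was read by BacTiter-Glo luminescence.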
# HCMV antiviral: inhibitors of human cytomegalovirus. HFF cells, HCMV-luciferase reporter, 72 h; active compounds read low. AID 1259415. activity change, negative = inhibition, % at 57.5 µM. 4.5% of 410,000 active; in the data active = activity change below about -60%; inconclusive = no clear call, values can overlap the other calls; inactive = above about -39%
#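 HFF cells seeded 16 h at 37C, treated with compounds, infected with luciferase-reporter HCMV at MOI 1 PFU/cell; luciferase read at 72 h post infection, normalized to buffer-only and Salinomycin controls.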
# Tb PYK inh: T. brucei pyruvate kinase inhibition; Q57TT1; TbPYK enzyme, Kinase-Glo Plus ATP luminescence, 45 min; Potency, µM (series often up to 76.8 µM), inactives show top-dose activity, negative = inhibition, most hits filed as inhibitors; 0.12% of 410,000 active; AID 624173; also: potency is read from the fitted curve at half-maximal effect; nearly all actives have a fitted effect of over 50% in size
#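 In this concentration-response screen, enzyme-free wells defined baseline while DMSO plates tracked drift. Each reaction combined TbPYK, substrate, compound and 130 uM ADP for 45 min at room temperature. Kinase-Glo Plus luminescence gave the signal.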
# Giardia FBPA inh: blocks Giardia fructose-bisphosphate aldolase activity. Potency, µM (top dose mostly 59.6 µM), inactives show at the highest dose activity, negative = inhibition, actives largely listed as inhibitors. A8B2U2. purified Giardia FBPA. 0.71% of 290,000 active; also: potency is read from the fitted curve at half-maximal effect; nearly all actives have a fitted effect of over 55% in size
# Target sequence (A8B2U2 whole entry, looked up): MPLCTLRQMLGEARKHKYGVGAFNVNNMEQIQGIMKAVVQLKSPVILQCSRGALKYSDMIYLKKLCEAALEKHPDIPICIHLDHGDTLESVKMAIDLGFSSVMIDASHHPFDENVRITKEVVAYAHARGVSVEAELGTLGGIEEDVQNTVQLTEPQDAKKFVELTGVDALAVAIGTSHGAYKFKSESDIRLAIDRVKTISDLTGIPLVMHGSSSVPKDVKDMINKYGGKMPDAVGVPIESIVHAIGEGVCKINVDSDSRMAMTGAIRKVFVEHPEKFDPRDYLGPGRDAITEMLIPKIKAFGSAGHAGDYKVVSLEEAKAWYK
#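 40 nM FBPA preincubated 10 min at RT with compound (up to 57.5 uM final), then substrate plus GAPDH/TPI/NAD/arsenate coupling and diaphorase/resazurin added. Fluorescence read after 20 min at RT, 525/598 nm.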
# Sm TGR block: S. mansoni TGR enzyme inhibition; 3% of 360,000 active; Potency, µM (titrated, usually from 114 µM), for inactives: at the highest dose activity change, negative = inhibition, actives largely listed as inhibitors; Q962Y6; purified TGR, DTNB reduction, TNB absorbance 405 nm; also: potency is read from the fitted curve at half-maximal effect; nearly all actives have a fitted effect of over 60% in size
#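 First, TGR (20 nM dispensed) and NADPH were mixed with compound. Second, a 15 min room-temperature incubation followed. Third, further NADPH and then DTNB were added to start the reaction. Finally, TNB absorbance was monitored kinetically.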
# FMDV inh: blocks foot and mouth disease virus | 1.2% of 410,000 active | Potency, µM (top dose mostly 57.9 µM), without a hit: at the top dose activity change, negative = inhibition, actives largely listed as inhibitors | FMDV antiviral cell-based qHTS; calls by dose curve; tested in HEK293T cells; also: read-out not given here; potency is read from the fitted curve at half-maximal effect; nearly all actives have a fitted effect of over 45% in size
# The depositor's hits bear a star; ? = inconclusive; . = not tested or not shown; [ ] = another dose, or the depositor's remark. This is a sample that favours compounds with a hit; in the whole collection about 7.7% have one here. Unless noted, calls follow the shape of the dose curve; as a rule, active = well fitted curve in the direction sought with a large enough effect; inconclusive = small, poorly fitted or top-dose-only effect, or another doubt; inactive = no such curve, though single readings can be large; an effect the other way counts as inactive or inconclusive. % is scaled to controls: 0 for no effect and ±100 for the full control effect.
SMILES,RE007 growth inh,HCMV antiviral,Tb PYK inh,Giardia FBPA inh,Sm TGR block,FMDV inh
COCCn1c2c([n+](Cc3cnccn3)c1C)C(=O)c1ccccc1C2=O,.,.,0%,.,.,.
COc1ccc(NC(=O)c2ccc(-c3ccc([N+](=O)[O-])cc3)o2)cc1OC,-7%,-72*,-4%,-7%,-10%,?
O=C(Nc1ccccn1)C1CCN(c2ncnc3c2nc2n3CCCCC2)CC1,1%,-84*,4%,6%,-8%,?
Nc1ccc(N2CCN(C(=O)c3cccs3)CC2)cc1,-6%,-33,-26%,-15%,-10%,-9%
CCOc1ccc(N)c(SSc2cc(OCC)ccc2N)c1,.,-98*,?,?,-2%,11%
Oc1ccc(N2CCN(c3ncnc4sc5c(c34)CCC5)CC2)cc1,-6%,-82*,-15%,-8%,-24%,?
O=C(c1ccc2c3n(nc2c1)-c1ccccc1CO3)N1CCOCC1,?,.,18µM*,0%,-1%,42%
O=c1c2ccccc2nc(/C=C/c2c[nH]c3ccccc23)n1CCO,-8%,-12,9%,-8%,2%,0%
CCOc1ccc(NS(=O)(=O)c2ccc(C(=O)N3CCCCCC3)cc2)cc1,1%,?,4%,.,11%,?
O=C(NCC1COc2ccccc2O1)c1ccc(Cl)c(S(=O)(=O)N2CCCC2)c1 (stereo not given),-13%,-69*,3%,.,-2%,-22%
CCn1ncc(C2=NOC(C(=O)NCc3ccc(Cl)cc3)C2)c1C (stereo not given),-25%,-81*,0%,1%,2%,-28%
CCCCOc1cccc(C(=O)NC(=S)Nc2ccc(Cl)c(C(=O)O)c2)c1,3%,-10,-2%,24%,0%,23%
C[C@]12CCC3C(CC[C@H]4C[C@@H](O)CC[C@]34C)[C@H]1C=CC2=O (stereo not given in full),7%,0,-7%,.,.,20µM*
Cc1cc(N2CCCC2)ccc1/C=C1\NC(=S)N(C)C1=O,-5%,-22,-18%,-26%,-14%,13%
N#C/C(C(=O)c1ccccc1)=C1/CCCCCN1,28µM*,102,0%,10%,2%,40%
O=C(NCc1ccc2c(c1)OCO2)O[C@@H]1C(=O)c2cc(Br)ccc2O[C@H]1c1ccc2c(c1)OCO2,.,.,.,-4%,.,.
CC(=O)c1nn(-c2cccc(Br)c2)cc1C(=O)c1ccc(Br)cc1,29%,?,0%,6%,0%,-3%
CCn1c(SCc2nc(-c3cccs3)no2)nnc1-c1c[nH]c2ccccc12,-11%,?,-4%,-1%,6%,22µM*
Cc1cccc(NC(=O)c2ccc([N+](=O)[O-])o2)c1C,-26%,-14,1%,-11%,6%,-18%
COc1ccc(N2CCC(CNC(=O)Nc3ccc(C)c(C)c3)C2)cc1 (stereo not given),-12%,11,-23%,?,?,-2%
CN1C(=S)N(c2cccnc2)C(=O)/C1=C\c1ccc(N(C)C)cc1,-13%,-64*,-11%,-20%,-18%,?
Cc1cc(NC(=O)c2cc(-c3ccco3)on2)nn1Cc1ccc(Cl)cc1,5%,?,-8%,1%,-34%,-22%
Cc1cc2cc(C(c3nnnn3Cc3ccccc3)N3CCc4ccccc43)c(=O)[nH]c2cc1C (stereo not given),-3%,35,5%,?,45µM*,-8%
CCOC(=O)c1sc(NC(=O)c2cc3nc(-c4ccccc4)cc(C(F)(F)F)n3n2)c(C(=O)OCC)c1C,.,-23,2%,.,6%,-3%
CCCCCCCCN1C(=O)[C@@H](CC(=O)NCCC(C)C)C[C@@]2(C(=O)OC)C1=C[C@H](C(C)(C)C)O[C@@H]2C,.,1,.,.,.,.
SMILES,RE007 growth inh,HCMV antiviral,Tb PYK inh,Giardia FBPA inh,Sm TGR block,FMDV inh
CNC(=O)[C@@H]1C[C@H](Sc2nc3ccccc3[nH]2)CN1Cc1cccc(C(F)(F)F)c1,.,.,.,.,.,-9%
CCC(=NCc1ccc(F)cc1)c1c(O)n(C)c(=O)n(C)c1=O,-4%,?,-7%,-3%,-2%,40µM*
O=C(Cc1ccc(Br)cc1)Nc1cccc(S(=O)(=O)N2CCOCC2)c1,-14%,-22,1%,.,-1%,-4%
CCOc1ccc(NC(=O)CSc2cn(CC(=O)N3CCCCCC3)c3ccccc23)cc1,.,-38,-4%,.,35%,-24%
Cc1ccc(C)n1C1C(=O)N(Cc2ccc(C(F)(F)F)cc2)c2ccc(OC(F)(F)F)cc21 (stereo not given),.,1,.,.,.,.
CC12CCC(C/C1=N/OC(=O)c1cccc([N+](=O)[O-])c1)C2(C)C (stereo not given),-13%,-65*,-10%,-2%,-17%,-20%
O=C(/C=C/c1ccc(F)cc1)N1CCCN(C(=O)/C=C/c2ccc(F)cc2)CC1,4%,1,5%,2%,-2%,-2%
CCOC(=O)N1CCN(C(=O)CS(=O)Cc2nc(-c3cccc(C)c3)oc2C)CC1 (stereo not given),7%,5,3%,2%,?,-22%
Oc1c(CN2CCN(c3ccccn3)CC2)cc(Cl)c2cccnc12,?,.,4%,?,?,?
CCC(=O)N1CCN(c2ccc(NC(=O)COc3ccc(C)cc3C)cc2)CC1,2%,-14,7%,-6%,-8%,-15%
CCOC(=O)C1CCCN(C(=O)c2cc3c(Cl)nc4ccccc4c3s2)C1 (stereo not given),.,-77*,5%,.,-3%,?
COc1ccc(C2N(C(=O)c3ccccc3)CCN2C(=O)c2ccc(C)cc2)cc1 (stereo not given),1%,-8,7%,0%,3%,.
C=CCS(=O)(=O)c1nc2ccccc2s1,-24%,-97*,0%,-2%,14µM*,?
Cc1ccccc1NC(=O)c1ccc(Nc2c([N+](=O)[O-])cc([N+](=O)[O-])c3ccccc23)cc1,-16%,-92*,1%,5%,6%,?
CCOc1ccc(Nc2ccnc3cc(Cl)ccc23)cc1,11%,-62*,5%,-1%,-1%,-16%
COc1cc(C(=O)NCCCN(C)C)ccc1OCC(=O)Nc1cccc(C(F)(F)F)c1,-5%,-28,0%,0%,24%,-15%
